Our source for the outcome and AC50 values is PubChem BioAssay (EPA / NIEHS).

Active and inactive are the calls of the source. The calls were made as follows: active = hit-call score of the fitted dose curve at least 0.9, where 1 is the maximum; inactive = score below 0.9.

A short description of this test: APR_HepG2_p53Act_24hr: Apredica 24-hour HepG2 Assay for p53 Activation (AID 2282913).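 Also: p53 protein immunofluorescence averaged per cell in HepG2 with Hoechst nuclei.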 The conditions noted are these: high-content imaging, actives raise or lower the signal. The gist of the method:
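HepG2 cells exposed 24 h to compounds at 0.39–200 uM in duplicate, 0.5% v/v DMSO final; fixed, permeabilized, stained with anti-p53 antibody and Hoechst 33342; fluorescence imaging; bidirectional curve fit versus DMSO.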
`C=CCc1ccc(O)c(OC)c1`: the outcome was inactive. Regarding `O=c1c(O)c(-c2ccc(O)c(O)c2)oc2cc(O)cc(O)c12`, the result was inactive. With `CCCCC(CC)COC(=O)CC(C(=O)OCC(CC)CCCC)S(=O)(=O)O` (stereo not given), the AC50 was 104 µM (active). With `CCOC(=O)C(C)(C)Oc1ccc(Cl)cc1`, the call was inactive. The same measure, in the same setting: the result for `Oc1ccc2c(c1)OC[C@@H](N1CCC(O)(c3ccc(F)cc3)CC1)[C@H]2O` reads “inactive”. Regarding `NC(=O)Cn1c(=O)cc(CCN2CCN(c3nccc4sccc34)CC2)c2ccc(F)cc21`, the call was inactive.

For the molecule `CNCc1cc(F)ccc1Oc1ccc(Cl)c(Cl)c1`, the AC50 is 52.4 µM (active). In the case of `Cc1cccc(Nc2cc(Cl)nc(SCC(=O)O)n2)c1C`, the molecule was classed as inactive. Consider `CCOC(=O)CCC(=O)OCC`, for which the molecule was classed as inactive. Regarding `CCNc1cccc(C)c1`, the molecule was classed as inactive. As to `Nc1ccc2c(c1)C(=O)c1ccccc1C2=O`, the molecule was called inactive. For the molecule `NS(=O)(=O)c1cc2c(cc1Cl)NCNS2(=O)=O`, the molecule was called inactive. `CCCCCCCCCCCCCO`: the call was inactive.

Turning to `CN1CCCC1=O`, the call was inactive.

As to `C1CCC(SSC2CCCCC2)CC1`, the AC50 was 88.4 µM (active). With `COCCOC[C@H](CC1(C(=O)NC2CCC(C(=O)O)CC2)CCCC1)C(=O)Oc1ccc2c(c1)CCC2` (stereo not given in full), the molecule was called inactive. In the case of `O=C(N[C@@H](Cc1ccccc1)[C@@H](O)C(=O)N1C[C@@H](O)[C@@H](O)C1)c1cc2cc(Cl)ccc2[nH]1`, the molecule was classed as inactive.

`CCCCCCCCCCCCCCCC`: the molecule was called inactive. Same read-out and setting: to `O=C(O)Cc1ccccc1Nc1c(Cl)cccc1Cl` belongs “inactive”. On the same count and under the same terms, to `O=C(O)CCCCC(=O)O` belongs “inactive”; to `CC(C)c1ccc(C(=O)N=C(N)N)cc1S(C)(=O)=O`, “inactive”. As for `Nc1ccc(S(=O)(=O)c2ccc(N)cc2)cc1`, the outcome was inactive. With `Cc1ccc(Cl)cc1`, the result was inactive.

Regarding `CC(=O)OCCOCCOCCOC(C)=O`, the call was inactive. Turning to `CC1=C(/C=C/C(C)=C/C=C/C(C)=C/CO)C(C)(C)CCC1`, the AC50 is 85.8 µM (active). `Nc1nc(N)c2nc(CNc3ccc(C(=O)N[C@@H](CCC(=O)O)C(=O)O)cc3)cnc2n1`: the molecule was called inactive. Turning to `CCCCCCOCCO`, the result was inactive. Regarding `COc1ccc2c(c1)c(CC(=O)O)c(C)n2C(=O)c1ccc(Cl)cc1`, the outcome was inactive.

`FC(F)(F)C(F)(F)C(F)(F)C(F)(F)C(F)(F)C(F)(F)CCI`: the call was inactive. `C=CCOC(=O)c1ccccc1C(=O)OCC=C`: the molecule was called inactive.

The term AC50 denotes the midpoint of the concentration-response curve, whichever way the signal moves.
